Most compounds without a hit are left out; they make up all but 2.2% or so of the library.
APP 5UTR inh: APP translation inhibition; SH-SY5Y APP 5'UTR-luciferase reporter, luminescence; inhibition, % at 2 µM; 190,000 tested, 0.82% active; AID 1285;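 active = inhibition above a set limit, derived from the sample mean plus 3 SD, cut at about 45% in these data; inconclusive = one replicate passes the limit while the other fails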
IEC-6 cytotox: IEC-6 cytotoxicity, counter-screen for KLF5 inhibitors; AID 1825; luminescence viability; inhibition, % at 5 µM; 290,000 tested, 0.78% active; in the data active = inhibition above about 22%;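 note: 0% = plate median of test compound wells and 100% = cytotoxic reference compound wells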
aSyn UTR inh: MLPCN primary screen, SNCA 5' untranslated region; alpha-synuclein 5'UTR reporter, inhibitor activity; inhibition, % (tested at 7.5 µM); 300,000 tested, 0.82% active; in the data active = inhibition above about 60%; inconclusive = no clear call, values can overlap the other calls;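 note: H4 neuroglioblastoma cells stably carrying SNCA 5'UTR luciferase fusion; 0% = DMSO wells and 100% = positive control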
BaF3 parental: parental Ba/F3 viability inhibition as JAK2V617F counter-screen | CellTiter-Glo ATP luminescence | inhibition, % at 5.6 µM | 220,000 tested, 1.1% active | AID 1486;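 active = inhibition above a per-campaign cutoff, the mean inhibition of all tested compounds plus 3 SD, cut at about 27% in these data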;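 note: 0% = DMSO wells and 100% = JAK Inhibitor I control wells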
Ba/F3 V617F tox: lowers viability of Ba/F3 cells expressing EpoR and JAK2V617F; ATP luminescence; inhibition, % at 5.6 µM; 220,000 tested, 1.1% active; AID 1446;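 active = inhibition above the campaign mean plus 3 SD over all tested compounds, cut at about 24% in these data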;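 note: cytokine-independent growth of Ba/F3 cells driven by EpoR plus mutant JAK2; 0% = DMSO-treated cells and 100% = JAK inhibitor I control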
KLF5 inhibitor: suppresses KLF5 promoter-driven expression; DLD-1 KLF5 promoter-luciferase reporter, luminescence; inhibition, % at 5 µM; 290,000 tested, 0.23% active; AID 1700;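 active = inhibition above a per-plate limit of that plate's mean compound inhibition plus 3 SD, cut at about 60% in these data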;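 note: 0% = DMSO wells and 100% = LY294002 at 200 µM; higher means less KLF5 promoter-driven luciferase light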
* = called active by the depositor; ? = inconclusive; . = no result given.

SMILES	APP 5UTR inh	IEC-6 cytotox	aSyn UTR inh	BaF3 parental	Ba/F3 V617F tox	KLF5 inhibitor
O=C(NC1CCCC1)C(c1ccncc1)N(C(=O)c1csnn1)c1ccccc1F (configuration not stated)	.	0	7	.	.	4
CN(c1ccccc1)S(=O)(=O)c1ccc(C(=O)Nc2nnc(C3CC3)o2)cc1	-6	14	54	7	2	25
COc1cccc(CNC(=O)Cn2ccc([N+](=O)[O-])n2)c1	.	-1	4	.	.	-31
CCc1nc(SCC(=O)NNC(=O)C2CCCCC2)c2ccccc2n1	-20	1	2	8	2	-4
COC(=O)CCC(=O)NNC(=O)c1cccc(Cl)c1	-13	2	20	2	-3	8
CCCOc1ccc(CNC(=S)NCc2ccc(OC(C)C)cc2)cc1	.	0	25	7	0	-2
Cc1cc(N/C(=N\S(=O)(=O)c2ccc(F)cc2F)c2ccccc2)no1	68*	-6	19	2	0	-12
CCOc1ccc(-n2nc3ccc(N)cc3n2)cc1	.	2	73*	.	.	-74
CN1CCN(CC(=O)Nc2cc(S(=O)(=O)N3CCOCC3)ccc2Cl)CC1	.	.	7	.	.	.
COC(=O)c1cccc(Cn2c(Cl)c(/C=N/Nc3ccccc3C)sc2=O)c1	46*	-6	-2	0	-3	4
COc1ccccc1N1C(=O)C2ON(c3ccccc3)C(c3ccc(N(C)C)cc3)C2C1=O (configuration not stated)	3	-10	.	13	9	-29
O=C(CCSc1nc2ccccc2s1)N/N=C/c1c(O)ccc2ccccc12	52*	2	66*	4	1	-11
OC(COC(c1ccccc1)c1ccccc1)CN1CCOCC1 (configuration not stated)	-8	-2	-9	81*	-1	-4
COc1cc2c(=O)n(-c3ccc(C)cc3)c(=O)n(CC(=O)c3ccc4c(c3)OCO4)c2cc1OC	6	0	-44	4	1	-14
Cc1cc(C)c2[nH]c(=O)c(CN(CC3CCCO3)C(=S)Nc3ccccc3)cc2c1 (configuration not stated)	.	-4	8	5	2	-4
O=c1cc(-c2ccccc2)nc2cc(-c3ccc(F)cc3)[nH]n12	.	.	-109	.	.	.
O=C(CCc1ccccc1)Nc1ncc2c(n1)CCCC2=O	10	3	-12	9	6	-45
Cc1ccc(NC(=O)CN2C(=O)S/C(=C\C(=O)Nc3ccc(Cl)cc3)C2=O)cc1	-11	4	-2	73*	5	27
CCCOC(=O)c1cc(=O)[nH]c2ccccc12	-11	3	22	97*	2	2
CCC(=O)Nc1cccc(C(=O)/C=C/c2cc(Br)ccc2OC)c1	75*	1	-125	8	4	-23
COc1ccc(NC(=O)Nc2nnc(N3CCC(C)CC3)s2)cc1OC	27	-4	-17	8	-2	-5
CN(C)c1nc(N/N=C/c2ccccc2O)nc(Nc2ccc(F)cc2)n1	48*	3	-60	5	-2	-3
CCCCN(CCCC)c1nc(-c2ccncc2)nc2ccccc12	.	4	11	-1	0	-6
Cc1cc(C)n(CCC(=O)N/N=C/c2c(O)ccc3ccccc23)n1	.	5	73*	-8	-1	40
COc1ccc(/C=N/NC(=O)c2cccnc2)cc1CSc1nc2ccccc2s1	54*	21	54	8	5	-12
SMILES	APP 5UTR inh	IEC-6 cytotox	aSyn UTR inh	BaF3 parental	Ba/F3 V617F tox	KLF5 inhibitor
CCN(c1ccccc1)S(=O)(=O)c1ccc(C(=O)Nc2nnc(C3CC3)o2)cc1	14	17	71*	11	2	13
CC1CC(C)CN(C(=O)COC(=O)C2CCN(S(=O)(=O)c3c(Cl)cccc3Cl)CC2)C1 (configuration not stated)	.	.	13	.	.	.
CN(Cc1ccccc1)C(=O)COC(=O)c1cncc(Br)c1	10	-4	21	12	-2	8
CC1(C)CC(=O)C(CC2=C(O)CC(C)(C)CC2=O)C(=O)C1	53*	-3	27	2	-4	-41
CCCCCCCCCCCCCCCC[N+](C)(C)CC	.	.	101*	.	.	.
CC(=O)Nc1ccccc1NC(=O)C(F)(F)F	-23	3	12	1	-3	-10
O=C(N/N=C/c1ccc(F)cc1)c1ccc(OCc2ccccc2)cc1	.	-6	14	49*	4	-12
CCc1n[nH]c2c1/C(=N\O)CC(C)(C)C2	-7	-1	0	2	3	13
COc1ccc(C(=O)c2sc(Nc3ccccc3)nc2C)cc1	.	-2	-32	.	.	-15
Cn1c(/C=N/O)nc2ccccc21	.	0	-7	-4	1	-8
O=C(NCCc1cccc(Cl)c1)c1ccc2c(c1)OCO2	.	1	-15	.	.	-49
O=C(CCc1c[nH]c2ccccc12)NCCc1ccc(Cl)cc1	.	5	4	.	.	5
COc1ccc(Nc2ncnc3ccccc23)c(OC)c1	-4	4	-8	5	-1	-36
COc1ccc2cc1Oc1ccc(cc1)C[C@H]1c3c(cc4c(c3Oc3cc5c(cc3OC)CCN(C)[C@@H]5C2)OCO4)CCN1C	.	.	109*	.	.	.
O=C(N/N=C/c1cccnc1)C1CCCCC1	-19	3	-11	-1	-3	-15
CCCCCn1c(Sc2ncccn2)nc2c1c(=O)[nH]c(=O)n2C	64*	9	34	5	4	-39
CCCCOn1c(C)c(C(=O)OCC)c2c3nonc3ccc21	-18	2	10	1	-1	-5
Cc1nn(Cc2ccc(Cl)c(Cl)c2)c(C)c1NC(=O)c1cc(-c2ccc3c(c2)OCO3)on1	52*	1	66*	2	-4	-9
Cn1nc(-c2ccccn2)nc2c(=O)n(C)c(=O)nc1-2	59*	99*	94*	105*	99*	105*
CCC1CCCCN1CCCNC(=O)CN1C(=O)COc2ccc(S(=O)(=O)N3CCOCC3)cc21 (configuration not stated)	.	-3	6	.	.	-46
O=C(N/N=C/c1cccs1)c1n[nH]c2c1CCCC2	.	8	82*	2	2	-6
O=C(NNC(=O)c1cccnc1SCc1cccc([N+](=O)[O-])c1)c1ccccn1	72*	5	103*	9	-2	18
CC1CCCC(NC(=O)COC(=O)CN2C(=O)C3CCCCC3C2=O)C1C (configuration not stated)	66*	-3	-25	2	-4	-13
CC(=O)c1ccc(NC(=O)c2noc3c2CCC3)cc1	-138	3	71*	6	2	56
COc1cc(/C=C2\NC(=S)NC2=O)ccc1OCc1cccc(C(=O)O)c1	.	2	-10	.	.	-156
Cc1ccc(C(=O)N2C(=O)C(c3ccccc3)Oc3ccccc32)cc1 (configuration not stated)	.	1	93*	0	-4	7
CCCCSc1nc2sc3c(c2c(=O)n1-c1ccccc1)CCN(C)C3	.	-3	3	.	.	-30
CCOc1ccccc1NC(=S)N(CCC(C)C)C1CCN(C(C)=O)CC1	14	2	11	7	4	-28
